The text below walks through data of the antibiotic and cytotoxicity screens of Wong et al. (2023).

Hit rate of the full screen: of about 39,000 compounds, about 3,300 (8.5%) were called active. The sample holds actives, similar compounds and a random draw of the others, so the mix is not that of the screen.

The subject of the assay is HepG2. As to the kind of experiment: cytotoxicity call (relative viability < 0.9). Conditions: 10 µM.
Regarding `COC(=O)C[C@@H]1CC[C@H]2NC[C@H](O)COC[C@@H]2O1`, the cytotoxicity call was “inactive”.
Turning to `Cn1cc(C(=O)Nc2nn[nH]n2)c2ccccc21`, the cytotoxicity call was “inactive”.
With `CCn1nc(-c2cccnc2)nc2c(=O)n(C)c(=O)nc1-2`, the cytotoxicity call is “active”.
Take `CC(C)[C@H](N)C(=O)N1CCC[C@H]1B(O)O`: the cytotoxicity call is “inactive”.
As for `CC(=C1C(=O)NC(=O)NC1=O)c1ccc(N)cc1`, the cytotoxicity call was “inactive”.
Turning to `[N-]=[N+]=NCc1ccccc1C[C@]1(C(=O)N2CCCCC2)N=C(c2ccc(OCCCO)cc2)O[C@H]1c1ccccc1N=[N+]=[N-]`, the cytotoxicity call is “active”.
Turning to `CC[C@@H](C)C(=O)O[C@@H]1C[C@@]2(C)[C@H](c3ccoc3)OC(=O)C[C@]23O[C@@]2(C)O[C@]34[C@H](OC(=O)C(C)C)[C@@]3(O)[C@@H](OC(=O)[C@@]5(C)O[C@@H]5C)[C@@]5(C)C[C@]3(O)[C@@](C)([C@H]5CC(=O)OC)[C@@]14O2`, the cytotoxicity call was “inactive”.
As for `C[N+](C)(C)CCCl`, the cytotoxicity call is “inactive”.
On to `CN(C)C(=O)[C@H]1CCC2(CCNCC2)CO1`, for which the cytotoxicity call was “inactive”.
With `CCC(CO)NC(=O)C1C=C2c3cccc4c3c(cn4C)CC2N(C)C1.O=C(O)C=CC(=O)O` (stereo unspecified), the cytotoxicity call is “inactive”.
Then `Oc1ccccc1N1CCNCC1`, with “inactive”; and `CC(C(O)c1ccccc1)N(C)C` (stereo unspecified), with “inactive”; and `COc1cc2c(cc1OC)C1C(=O)c3ccc4c(c3OC1CO2)CC(C(C)C)O4` (stereo unspecified), with “active”.
`CC(=O)O[C@H]1C(=O)[C@]2(C)[C@@H](O)C[C@H]3OC[C@@]3(OC(C)=O)[C@@H]2[C@H](OC(=O)c2ccccc2)[C@]2(O)C[C@H](O)C(C)=C1C2(C)C`: the cytotoxicity call was “active”.
As to `C=C(C)[C@@H]1[C@H]2OC(=O)[C@@H]1[C@]1(O)C[C@H]3O[C@]34C(=O)O[C@H]2[C@]14C`, the cytotoxicity call is “inactive”.
As for `NC1Cc2ccccc2C1`, the cytotoxicity call was “inactive”.
On to `O=C(NC[C@H]1CC[C@]2(CNCCOC2)O1)c1ccnnc1`, for which the cytotoxicity call is “inactive”.
Take `c1cnc(N[C@@H]2CO[C@@]3(CCNC3)C2)cn1`: the cytotoxicity call is “inactive”.
For the compound `Cc1cccc(CC2(N)CC2)c1`, the cytotoxicity call was “inactive”.
`CN1C[C@H]2CN(Cc3nccn3C)C[C@H]2C1=O`: the cytotoxicity call is “inactive”.
In the case of `NC(N)=NOCC[C@H](N)C(=O)O`, the cytotoxicity call was “inactive”.
On to `CN(C)C(=O)Oc1cccc([N+](C)(C)C)c1.COS(=O)(=O)[O-]`, for which the cytotoxicity call was “inactive”.
Then `Cc1cc(C)nc(NC2=NCCN2)n1`, with “inactive”.
In the case of `CC[C@@H](C(=O)[C@@H](C)[C@@H](O)[C@H](C)[C@@H]1O[C@@H]([C@@H](CC)C(=O)O)CC[C@@H]1C)[C@H]1O[C@]2(C=C[C@@H](O)[C@]3(CC[C@@](C)([C@H]4CC[C@](O)(CC)[C@H](C)O4)O3)O2)[C@H](C)C[C@@H]1C`, the cytotoxicity call was “inactive”.
As for `Cc1cc2c(C(C)C)c(O)c(O)c(C=O)c2c(O)c1-c1c(C)cc2c(C(C)C)c(O)c(O)c(C=O)c2c1O` [listing 2 of 2 here], the cytotoxicity call was “inactive”.
Consider `COC(=O)[C@]1(Cc2ccccc2CN=[N+]=[N-])N=C(c2ccc(OCCCO)cc2)O[C@@H]1c1ccccc1N=[N+]=[N-]`, for which the cytotoxicity call is “active”.
Then `Cc1ccc(C)c(C(=O)[C@H](N)CC(C)C)c1`, with “inactive”.
Then `CC(C)=CCC[C@]1(C)C=Cc2c(O)c3c(c(CC=C(C)C)c2O1)O[C@]12[C@H](C[C@@H]4C[C@H]1C(C)(C)O[C@]2(C/C=C(/C)C(=O)O)[C@@H]4O)C3=O`, with “inactive”; and `CN1[C@@H]2C[C@@H](O)C[C@H]1[C@@H]1O[C@@H]12`, with “inactive”.
Regarding `C=CCC1(O)CCC2C3CCC4=CCCCC4C3CCC21C` (stereo unspecified), the cytotoxicity call was “inactive”.
For the compound `O=C(NC[C@H]1CCC2(CCNCC2)O1)C1CC1`, the cytotoxicity call is “inactive”.
For the compound `C1CNC[C@@H](N2CCCC2)C1`, the cytotoxicity call is “inactive”.
`c1cc(N2CCNCC2)ccn1`: the cytotoxicity call was “inactive”.
Turning to `COc1cccc(C=O)c1OC`, the cytotoxicity call is “inactive”.
As for `Cc1cc2c(C(C)C)c(O)c(O)c(C=O)c2c(O)c1-c1c(C)cc2c(C(C)C)c(O)c(O)c(C=O)c2c1O` [listing 1 of 2 here], the cytotoxicity call was “active”.
Turning to `CN(C)C(=O)Oc1cccc([N+](C)(C)C)c1.[Br-]`, the cytotoxicity call is “inactive”.
As to `CN(C)[C@@H]1C(=O)C(C(N)=O)=C(O)[C@@]2(O)C(O)=C3C(=O)c4c(O)cccc4[C@](C)(O)[C@H]3C[C@@H]12`, the cytotoxicity call is “inactive”.
Regarding `O=C1[O][SbH]23[O]C(=O)C([O]2)C2[O][SbH]4([O]C(=O)C([O]4)C1[O]3)[O]C2=O`, the cytotoxicity call was “active”.
As to `CC(C)c1cc2c(c(O)c1O)C1(C(=O)O)CCCC(C)(C)C1CC2` (stereo unspecified), the cytotoxicity call is “inactive”.
Regarding `CN1C(=O)N(C)C2C1N(C)C(=O)N2C` (stereo unspecified), the cytotoxicity call is “inactive”.
Then `CN1C[C@H]2CN[C@H]2C1`, with “inactive”; and `CC[C@@H](C)NC=C1C(=O)NC(=O)NC1=O`, with “inactive”.
In the case of `CC1=C[C@H]2[C@]3(O)[C@H](C=C(CO)C[C@]2(O)C1=O)[C@H]1C(C)(C)[C@@]1(O)[C@H](O)[C@@H]3C`, the cytotoxicity call is “inactive”.
For `CC(C)=CCCC1(C)C=Cc2c(O)c3c(c(CC=C(C)C)c2O1)OC12C(=CC4CC1C(C)(C)OC2(CC=C(C)C(=O)O)C4O)C3=O` (stereo unspecified), the cytotoxicity call is “inactive”.
As for `C=CC1CN2CCC1CC2C(OC(=O)OCC)c1ccnc2ccc(OC)cc12` (stereo unspecified), the cytotoxicity call is “inactive”.
With `O=C1NC(=S)NC(=O)C1=Cc1ccccc1`, the cytotoxicity call was “inactive”.
Regarding `CC(=O)OCC1=C(C(=O)O)N2C(=O)[C@@H](N)[C@H]2SC1`, the cytotoxicity call was “inactive”.
Take `Cn1cc(CN2C[C@H]3CNC[C@H]3C2)cn1`: the cytotoxicity call was “inactive”.
Then `N#Cc1c(Cl)c(Cl)c(Cl)c(C#N)c1Cl`, with “active”; and `COC(=O)C[C@@H](CN)c1ccc(Cl)cc1`, with “inactive”; and `CN1CCN(C(=O)[C@H]2C[C@H]3CN(c4ncccn4)C[C@@H]3N2C)CC1`, with “inactive”.
As to `C[C@H]1O[C@H](C[N+](C)(C)C)C[C@@H]1O`, the cytotoxicity call was “inactive”.
For `CN(CC[C@@H](N)CC(=O)N[C@H]1C=C[C@H](n2ccc(N)nc2=O)O[C@@H]1C(=O)O)C(=N)N`, the cytotoxicity call is “inactive”.
For `[N-]=[N+]=Nc1ccccc1C[C@@]1(C(=O)NCCN2CCOCC2)N=C(c2ccc(OCCCO)cc2)O[C@@H]1c1ccccc1N=[N+]=[N-]`, the cytotoxicity call is “inactive”.
On to `C[C@@H](CN)CC(=O)O`, for which the cytotoxicity call is “inactive”.
Regarding `C#CC1(O)CCC2C3CCC4=CC(=O)CCC4(C)C3CCC21C` (stereo unspecified), the cytotoxicity call was “active”.
